The source made the active and inactive calls. Rule for the calls: active = hit-call score of the fitted dose curve at least 0.9, where 1 is the maximum; inactive = score below 0.9.
test: ATG_E_Box_CIS: Attagene CIS-FACTORIAL HepG2 Assay for human Enhancer Box (E-box) (AID 2282936); conditions: HepG2 E-box cis-reporter transcription, actives raise or lower the signal
Protocol: ATG_CIS is a cell-based, multiplexed-readout assay that uses HepG2, a human liver cell line, with measurements taken at 24 hours after chemical dosing in a 24-well plate.ATG_E_Box_CIS is one of 52 assay component(s) measured or calculated from the ATG_CIS assay. It is designed to make measurements of mRNA induction, a form of inducible reporter, as detected with fluorescence intensity signals by Reverse transcription polymerase chain reaction (RT-PCR) and Capillary electrophoresis technology.Data from the assay component ATG_E_Box_CIS was analyzed into 1 assay endpoint. This assay endpoint, ATG_E_Box_CIS, was analyzed with bidirectional fitting relative to DMSO as the negative control and baseline of activity. Using a type of inducible reporter, measures of mRNA for gain or loss-of-signal activity can be used to understand the reporter gene at the transcription factor-level as they relate to the gene USF1. Furthermore, this assay endpoint can be referred to as a primary readout, because this assay has produced multiple assay endpoints where this one serves a reporter gene function. To generalize the intended target to other relatable targets, this assay endpoint is annotated to the dna binding intended target family, where the subfamily is basic helix-loop-helix protein.
Human liver HepG2 cells are transiently transfected with multiple reporter transcription units (MRTUs) in 6-well plates using FuGene 6 reagent (Roche; 3 ml FuGene/1 mg DNA). The MRTU constructs are regulated by a cis-regulating element (promoter). […] A major difference between the CIS and TRANS system is that in CIS activities of endogenous TFs are measured, whereas the TRANS assay evaluates changes in activities of exogenous, chimeric NR-Gal4 proteins. […] At the end of 24 hour incubation, total RNA was isolated using TriZol reagent (Invitrogen). The isolated RNA is then reverse-transcribed using oligo(dT) primer and Mo-MLV reverse transcriptase (Invitrogen) with DNAse I (Ambion) treatment for 30 min. The one-tenth of the produced cDNA was amplified by PCR using Taq DNA polymerase (Invitrogen) and two reporter sequence-specific primers. The PCR products were fluorescently labeled by primer extension with 6-arboxyfluorescein (6-FAM) 5'-labeled reporter sequence-specific primer (2 min at 95 C, 20 s at 68 C and 10 min at 72 C) and these products were digested with 5U of HpaI (New England Biolabs) for 2h at 37 C. The fragments were purified using Qiaquick PCR columns (Qiagen), analyzed on an ABI 3130xL genetic analyzer (Applied Biosystems) with peak positions identified by using a set of X-rhodamine (ROX)-labeled MapMarker1000 molecular weight standards (BioVentures). The raw capillary electrophoresis data was processed using Attagraph software (Attagene).

Row | SMILES | outcome
1 | CCCN(CC)CC1COC2(CCC(C(C)(C)C)CC2)O1 (stereo not given) | inactive
2 | CC1(C)C(C=C(Cl)Cl)C1C(=O)OC(C#N)c1cccc(Oc2ccccc2)c1 (stereo not given) | inactive
3 | COCc1cnc(C2=NC(C)(C(C)C)C(=O)N2)c(C(=O)O)c1 (stereo not given) | inactive
4 | CC1(C)CON(Cc2ccccc2Cl)C1=O | inactive
5 | CCOP(=O)(OCC)Oc1nc(Cl)c(Cl)cc1Cl | inactive
6 | CO/N=C(/C1=NOCCO1)c1ccccc1Oc1ncnc(Oc2ccccc2Cl)c1F | inactive
7 | CC(C)N1C(=O)N(c2ccccc2)CSC1=NC(C)(C)C | inactive
8 | COCC(C)N(C(=O)CCl)c1c(C)csc1C (stereo not given) | inactive
9 | O=c1n(Cl)c(=O)n(Cl)c(=O)n1Cl | inactive
10 | COP(=O)(OC)O/C(C)=C/C(=O)N(C)C | inactive
11 | N#Cc1c(Cl)cccc1Cl | inactive
12 | CNC(=O)N(C)c1nnc(C(C)(C)C)s1 | inactive
13 | COC(=O)NS(=O)(=O)c1ccc(N)cc1 | inactive
14 | COP(=S)(OC)Oc1ccc([N+](=O)[O-])c(C)c1 | inactive
15 | CCOc1nc(F)cc2nc(S(=O)(=O)Nc3c(Cl)cccc3Cl)nn12 | inactive
16 | CC(C)=CC1C(C(=O)OCc2coc(Cc3ccccc3)c2)C1(C)C (stereo not given) | inactive
17 | Nc1c(Cl)c(Cl)nc(C(=O)O)c1Cl | inactive
18 | Cc1cnc(C2=NC(C)(C(C)C)C(=O)N2)c(C(=O)O)c1 (stereo not given) | inactive
19 | COP(=S)(OC)SCn1nnc2ccccc2c1=O | inactive
20 | COc1ccc(-c2ccccc2)cc1NNC(=O)OC(C)C | inactive

Row | SMILES | outcome
21 | CCCC(=NOCC)C1=C(O)CC(CC(C)SCC)CC1=O (stereo not given) | inactive
22 | CCCCC(C#N)(Cn1cncn1)c1ccc(Cl)cc1 (stereo not given) | inactive
23 | CC(C)Oc1cccc(NC(=O)c2ccccc2C(F)(F)F)c1 | inactive
24 | COC(=O)N(C(=O)N1CO[C@@]2(C(=O)OC)Cc3cc(Cl)ccc3C2=N1)c1ccc(OC(F)(F)F)cc1 | inactive
25 | CCC(C)n1c(=O)[nH]c(C)c(Br)c1=O (stereo not given) | inactive
26 | COc1cc(OC)nc(NC(=O)NS(=O)(=O)c2ncccc2OCC(F)(F)F)n1 | inactive
27 | CC(C)C1(C)N=C(c2ncccc2C(=O)O)NC1=O (stereo not given) | inactive
28 | COC(=O)NC(=S)Nc1ccccc1NC(=S)NC(=O)OC | inactive
29 | CC(C)NC(=O)N1CC(=O)N(c2cc(Cl)cc(Cl)c2)C1=O | inactive
30 | CCOP(=S)(OCC)Oc1nc(Cl)n(C(C)C)n1 | inactive
31 | CN=C=S | inactive
32 | CCOc1cc(C(C)(C)C)ccc1C1COC(c2c(F)cccc2F)=N1 (stereo not given) | inactive
33 | Cc1cc(C)nc(Nc2ccccc2)n1 | inactive
34 | O=C(O)c1c(Cl)ccc2cc(Cl)cnc12 | inactive
35 | Cc1c(COC(=O)[C@@H]2[C@H](/C=C(\Cl)C(F)(F)F)C2(C)C)cccc1-c1ccccc1 | inactive
36 | CCOC(=O)C(C)OC(=O)c1cc(Oc2ccc(C(F)(F)F)cc2Cl)ccc1[N+](=O)[O-] (stereo not given) | inactive
37 | CCNC(=O)NC(=O)C(C#N)=NOC | inactive
38 | CCCCOCN(C(=O)CCl)c1c(CC)cccc1CC | inactive
39 | Clc1cccc(C(Cl)(Cl)Cl)n1 | inactive
40 | COCC(=O)N(c1c(C)cccc1C)C(C)C(=O)OC (stereo not given) | inactive

Source: PubChem BioAssay (EPA / NIEHS)
